Reference: the supplement of paper PMC11732987, “Enantioselective OTUD7B fragment discovery through chemoproteomics screening and high-throughput optimisation” (Communications Chemistry, 2025)
Values without a mark were called inactive.

What was measured:
Test in all cases: log2 ratio of Biotin-Ahx-Ub-VS probe labelling (fragment/DMSO); higher = less target engagement (more negative = stronger competition), active = hit call of the paper (q ≤ 0.05, log2 ratio ≤ -1)
Conditions in all cases: compound concentration: 200 uM; treatment time: 3 h
[1] = molecular target: T1, OTUD6B (UniProt Q8N6M0)
T1 sequence (whole entry): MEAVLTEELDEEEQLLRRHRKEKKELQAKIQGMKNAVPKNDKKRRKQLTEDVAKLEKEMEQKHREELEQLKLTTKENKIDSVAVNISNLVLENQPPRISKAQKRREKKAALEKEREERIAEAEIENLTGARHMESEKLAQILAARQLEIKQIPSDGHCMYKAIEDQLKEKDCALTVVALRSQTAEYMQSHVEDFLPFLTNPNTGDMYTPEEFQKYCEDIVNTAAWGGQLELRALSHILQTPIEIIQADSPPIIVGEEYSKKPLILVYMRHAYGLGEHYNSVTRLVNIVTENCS
Outline: (§1)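 Triplicate samples of HEK293T lysate, 495 µg each, received fragment at 200 µM or vehicle for 3 h, followed by Biotin-Ahx-Ub-VS (0.5 µM final) for 1 h. After NeutrAvidin enrichment of labelled DUBs and LysC/trypsin digestion, peptides were run by diaPASEF LC-MS/MS. The values are average log2 fragment/vehicle ratios from global-median-normalised Spectronaut label-free quantities, tested by unpaired t-test on proteins having ≥2 unique peptides.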

[2] = molecular target: T2, OTUD7B (UniProt Q6GQQ9)
T2 sequence (whole entry): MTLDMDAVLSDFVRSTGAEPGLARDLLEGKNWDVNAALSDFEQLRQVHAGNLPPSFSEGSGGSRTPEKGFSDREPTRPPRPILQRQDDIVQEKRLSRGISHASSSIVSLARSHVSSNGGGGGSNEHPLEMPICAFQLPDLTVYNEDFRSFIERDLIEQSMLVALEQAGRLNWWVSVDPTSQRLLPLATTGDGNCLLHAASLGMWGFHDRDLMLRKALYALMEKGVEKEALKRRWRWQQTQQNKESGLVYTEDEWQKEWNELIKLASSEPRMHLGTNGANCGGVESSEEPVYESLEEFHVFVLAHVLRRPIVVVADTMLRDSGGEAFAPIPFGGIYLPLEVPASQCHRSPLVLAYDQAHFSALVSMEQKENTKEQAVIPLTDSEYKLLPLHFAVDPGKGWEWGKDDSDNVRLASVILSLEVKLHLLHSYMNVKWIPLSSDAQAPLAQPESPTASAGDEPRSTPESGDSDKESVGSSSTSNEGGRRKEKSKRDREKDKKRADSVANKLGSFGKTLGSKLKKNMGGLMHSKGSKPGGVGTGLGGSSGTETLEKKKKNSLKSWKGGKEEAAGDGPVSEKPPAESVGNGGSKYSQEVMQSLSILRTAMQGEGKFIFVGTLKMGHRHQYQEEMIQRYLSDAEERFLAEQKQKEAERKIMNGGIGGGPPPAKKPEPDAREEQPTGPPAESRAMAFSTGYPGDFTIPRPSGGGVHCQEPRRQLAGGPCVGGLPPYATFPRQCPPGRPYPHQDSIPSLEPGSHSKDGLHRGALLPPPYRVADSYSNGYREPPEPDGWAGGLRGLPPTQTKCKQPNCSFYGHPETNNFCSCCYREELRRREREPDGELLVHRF
Outline: as §1

[3] = molecular target: PRPF8 (UniProt Q6P2Q9)
Outline: as §1

[4] = molecular target: T3, PSMD7 (UniProt P51665)
T3 sequence (whole entry): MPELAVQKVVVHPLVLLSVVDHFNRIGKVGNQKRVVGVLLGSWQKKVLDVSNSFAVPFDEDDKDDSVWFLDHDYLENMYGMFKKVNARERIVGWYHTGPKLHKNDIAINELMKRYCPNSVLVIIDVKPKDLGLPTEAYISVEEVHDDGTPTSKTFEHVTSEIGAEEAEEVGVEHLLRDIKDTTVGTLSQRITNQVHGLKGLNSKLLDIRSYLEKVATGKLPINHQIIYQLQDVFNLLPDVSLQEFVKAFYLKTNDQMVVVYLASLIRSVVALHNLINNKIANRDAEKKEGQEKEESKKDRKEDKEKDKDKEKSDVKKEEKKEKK
Outline: as §1

[5] = molecular target: UCHL1 (UniProt P09936)
UCHL1, sequence (P09936 whole entry, looked up): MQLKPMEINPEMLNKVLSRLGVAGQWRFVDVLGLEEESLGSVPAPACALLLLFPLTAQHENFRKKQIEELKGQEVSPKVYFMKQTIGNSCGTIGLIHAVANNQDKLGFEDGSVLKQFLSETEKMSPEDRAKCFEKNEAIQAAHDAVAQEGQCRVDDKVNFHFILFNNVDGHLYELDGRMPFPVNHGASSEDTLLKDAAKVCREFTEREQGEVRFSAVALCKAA
Outline: as §1

[6] = molecular target: T4, UCHL3 (UniProt P15374)
T4 sequence (whole entry): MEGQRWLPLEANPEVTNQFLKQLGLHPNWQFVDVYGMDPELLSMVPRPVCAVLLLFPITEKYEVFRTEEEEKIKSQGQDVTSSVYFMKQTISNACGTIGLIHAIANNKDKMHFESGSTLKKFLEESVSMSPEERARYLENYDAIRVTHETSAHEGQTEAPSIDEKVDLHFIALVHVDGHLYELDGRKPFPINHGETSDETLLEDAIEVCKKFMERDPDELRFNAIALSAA
Outline: as §1

[7] = molecular target: T5, UCHL5 (UniProt Q9Y5K5)
T5 sequence (whole entry): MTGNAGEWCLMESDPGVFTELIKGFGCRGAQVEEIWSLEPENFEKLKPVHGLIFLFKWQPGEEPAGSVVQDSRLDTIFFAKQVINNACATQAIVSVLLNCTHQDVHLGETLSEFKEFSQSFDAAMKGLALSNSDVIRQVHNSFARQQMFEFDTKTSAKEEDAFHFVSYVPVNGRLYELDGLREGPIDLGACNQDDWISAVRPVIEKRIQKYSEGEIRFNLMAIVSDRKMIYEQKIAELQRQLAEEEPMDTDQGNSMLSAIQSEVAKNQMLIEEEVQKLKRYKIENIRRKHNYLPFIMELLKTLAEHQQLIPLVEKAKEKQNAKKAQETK
Outline: as §1

[8] = molecular target: USP10 (UniProt Q14694)
USP10, sequence (Q14694 whole entry): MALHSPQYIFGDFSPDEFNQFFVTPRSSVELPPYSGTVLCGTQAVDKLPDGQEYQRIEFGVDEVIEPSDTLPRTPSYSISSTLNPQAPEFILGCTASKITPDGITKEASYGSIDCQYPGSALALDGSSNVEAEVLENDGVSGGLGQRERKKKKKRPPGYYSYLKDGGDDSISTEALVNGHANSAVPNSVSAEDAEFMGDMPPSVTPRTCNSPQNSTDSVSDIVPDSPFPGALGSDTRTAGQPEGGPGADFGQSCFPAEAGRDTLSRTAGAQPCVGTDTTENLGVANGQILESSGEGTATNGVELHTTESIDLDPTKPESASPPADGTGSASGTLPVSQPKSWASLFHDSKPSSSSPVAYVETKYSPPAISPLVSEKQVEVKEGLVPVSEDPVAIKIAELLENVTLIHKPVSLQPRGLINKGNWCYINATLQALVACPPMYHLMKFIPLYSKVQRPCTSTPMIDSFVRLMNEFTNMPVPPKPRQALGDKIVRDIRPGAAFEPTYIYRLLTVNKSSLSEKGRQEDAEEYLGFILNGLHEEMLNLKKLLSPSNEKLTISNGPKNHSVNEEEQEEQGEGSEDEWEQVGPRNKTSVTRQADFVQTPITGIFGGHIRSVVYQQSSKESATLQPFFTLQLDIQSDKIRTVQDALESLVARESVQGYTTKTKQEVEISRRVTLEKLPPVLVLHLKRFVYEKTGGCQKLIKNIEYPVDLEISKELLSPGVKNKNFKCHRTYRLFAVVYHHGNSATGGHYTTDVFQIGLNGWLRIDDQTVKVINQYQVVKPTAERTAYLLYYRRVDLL
Outline: as §1

[9] = molecular target: T6, USP15 (UniProt Q9Y4E8)
T6 sequence (whole entry): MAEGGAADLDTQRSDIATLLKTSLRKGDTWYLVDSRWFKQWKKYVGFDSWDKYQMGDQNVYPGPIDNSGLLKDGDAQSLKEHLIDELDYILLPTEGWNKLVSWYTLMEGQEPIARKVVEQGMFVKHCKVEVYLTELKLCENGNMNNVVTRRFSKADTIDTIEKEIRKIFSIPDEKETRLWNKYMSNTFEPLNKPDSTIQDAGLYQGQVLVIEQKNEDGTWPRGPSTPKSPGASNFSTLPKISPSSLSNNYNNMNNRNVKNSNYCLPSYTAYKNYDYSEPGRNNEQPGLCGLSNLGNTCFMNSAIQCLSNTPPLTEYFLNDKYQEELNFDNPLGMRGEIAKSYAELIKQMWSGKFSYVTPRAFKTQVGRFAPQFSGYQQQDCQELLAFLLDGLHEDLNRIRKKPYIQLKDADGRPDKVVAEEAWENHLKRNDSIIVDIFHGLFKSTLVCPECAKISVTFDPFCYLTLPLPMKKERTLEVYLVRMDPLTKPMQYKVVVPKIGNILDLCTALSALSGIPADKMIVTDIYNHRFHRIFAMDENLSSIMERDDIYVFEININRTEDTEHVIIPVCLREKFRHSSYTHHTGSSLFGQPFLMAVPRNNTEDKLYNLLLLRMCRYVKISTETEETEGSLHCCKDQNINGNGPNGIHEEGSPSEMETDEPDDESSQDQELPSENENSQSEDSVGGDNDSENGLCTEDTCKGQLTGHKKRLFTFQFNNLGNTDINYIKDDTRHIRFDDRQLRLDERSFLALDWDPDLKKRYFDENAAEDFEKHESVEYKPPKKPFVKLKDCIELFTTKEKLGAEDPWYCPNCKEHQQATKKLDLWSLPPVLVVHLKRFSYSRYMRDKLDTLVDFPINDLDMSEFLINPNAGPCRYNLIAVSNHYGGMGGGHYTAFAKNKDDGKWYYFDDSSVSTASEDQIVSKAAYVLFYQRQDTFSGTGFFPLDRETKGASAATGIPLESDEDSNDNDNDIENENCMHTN
Outline: as §1

[10] = molecular target: USP16 (UniProt Q9Y5T5)
USP16, sequence (Q9Y5T5 whole entry, looked up): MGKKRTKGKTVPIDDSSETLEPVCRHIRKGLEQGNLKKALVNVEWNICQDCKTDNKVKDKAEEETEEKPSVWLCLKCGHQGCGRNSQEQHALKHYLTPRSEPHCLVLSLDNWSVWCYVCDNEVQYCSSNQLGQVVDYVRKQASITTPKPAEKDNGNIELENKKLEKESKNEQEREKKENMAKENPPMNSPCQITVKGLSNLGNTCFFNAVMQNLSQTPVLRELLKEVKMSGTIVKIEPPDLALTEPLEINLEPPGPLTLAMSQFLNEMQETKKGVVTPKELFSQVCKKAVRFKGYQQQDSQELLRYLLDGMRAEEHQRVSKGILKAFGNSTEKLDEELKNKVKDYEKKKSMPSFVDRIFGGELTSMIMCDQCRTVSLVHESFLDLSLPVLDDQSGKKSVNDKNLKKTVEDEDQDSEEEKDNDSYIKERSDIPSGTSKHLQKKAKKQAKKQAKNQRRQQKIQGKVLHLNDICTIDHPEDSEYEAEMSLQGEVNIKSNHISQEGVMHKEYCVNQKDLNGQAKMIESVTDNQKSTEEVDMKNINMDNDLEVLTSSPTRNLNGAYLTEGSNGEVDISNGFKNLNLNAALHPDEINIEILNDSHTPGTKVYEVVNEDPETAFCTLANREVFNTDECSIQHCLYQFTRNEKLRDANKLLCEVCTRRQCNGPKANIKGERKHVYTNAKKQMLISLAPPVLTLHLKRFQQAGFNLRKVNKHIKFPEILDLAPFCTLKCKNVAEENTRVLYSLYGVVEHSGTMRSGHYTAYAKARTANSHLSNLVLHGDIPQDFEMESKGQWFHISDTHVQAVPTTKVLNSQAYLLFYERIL
Outline: as §1

| Structure (SMILES) | log2 ratio of Biotin-Ahx-Ub-VS probe labelling [1] | log2 ratio of Biotin-Ahx-Ub-VS probe labelling [2] | log2 ratio of Biotin-Ahx-Ub-VS probe labelling [3] | log2 ratio of Biotin-Ahx-Ub-VS probe labelling [4] | log2 ratio of Biotin-Ahx-Ub-VS probe labelling [5] | log2 ratio of Biotin-Ahx-Ub-VS probe labelling [6] | log2 ratio of Biotin-Ahx-Ub-VS probe labelling [7] | log2 ratio of Biotin-Ahx-Ub-VS probe labelling [8] | log2 ratio of Biotin-Ahx-Ub-VS probe labelling [9] | log2 ratio of Biotin-Ahx-Ub-VS probe labelling [10] |
| --- | --- | --- | --- | --- | --- | --- | --- | --- | --- | --- |
| Cc1ccccc1C1(CNC(=O)CCl)CCOCC1 | -0.054 | -0.293 | -0.0655 | -0.0606 | -1.45 (active) | 0.231 | -0.272 | -0.0236 | -0.102 | 0.242 |
| O=C(CCl)N1CCC[C@@H]1c1ccon1 | -0.245 | -0.356 | 0.0558 | -0.283 | -1.49 (active) | 0.0429 | -0.401 | -0.0611 | -0.228 | -0.0988 |
| NS(=O)(=O)c1ccc(Cl)c(NC(=O)CCl)c1 | -0.573 | -1.63 (active) | -0.153 | -0.125 | -1.51 (active) | 0.209 | -0.489 | -0.299 | -0.166 | 0.0198 |
| CN(C)C(=O)c1ccc(CNC(=O)CCl)cc1 | -0.0231 | -0.351 | -0.0967 | -0.0924 | -1.23 (active) | 0.248 | -0.118 | -0.0496 | 0.0414 | 0.0806 |
| CC(NC(=O)CCl)c1cccc(Cl)c1 (stereo not given) | -0.345 | -1.21 (active) | -0.202 | -0.316 | -1.58 (active) | -0.204 | -0.426 | -0.136 | -0.301 | 0.118 |
| O=C(CCl)NCc1ccc(N2CCOCC2)nc1 | -0.139 | -0.502 | -0.0538 | -0.249 | -1.45 (active) | 0.0731 | -0.235 | -0.0833 | -0.285 | -0.342 |
| Cl.O=C(CCl)NCc1cc2c(nc1O)CCCC2 | -0.123 | -0.66 | -0.141 | -0.244 | -1.64 (active) | 0.175 | -0.407 | -0.083 | -0.148 | -0.389 |
